Measurements reported in the supplement of paper PMC7724964.

T1: CAPN2 513-700 EF-hand_8 (domain begin residue: 513, domain end residue: 700), P17655
T1 chain: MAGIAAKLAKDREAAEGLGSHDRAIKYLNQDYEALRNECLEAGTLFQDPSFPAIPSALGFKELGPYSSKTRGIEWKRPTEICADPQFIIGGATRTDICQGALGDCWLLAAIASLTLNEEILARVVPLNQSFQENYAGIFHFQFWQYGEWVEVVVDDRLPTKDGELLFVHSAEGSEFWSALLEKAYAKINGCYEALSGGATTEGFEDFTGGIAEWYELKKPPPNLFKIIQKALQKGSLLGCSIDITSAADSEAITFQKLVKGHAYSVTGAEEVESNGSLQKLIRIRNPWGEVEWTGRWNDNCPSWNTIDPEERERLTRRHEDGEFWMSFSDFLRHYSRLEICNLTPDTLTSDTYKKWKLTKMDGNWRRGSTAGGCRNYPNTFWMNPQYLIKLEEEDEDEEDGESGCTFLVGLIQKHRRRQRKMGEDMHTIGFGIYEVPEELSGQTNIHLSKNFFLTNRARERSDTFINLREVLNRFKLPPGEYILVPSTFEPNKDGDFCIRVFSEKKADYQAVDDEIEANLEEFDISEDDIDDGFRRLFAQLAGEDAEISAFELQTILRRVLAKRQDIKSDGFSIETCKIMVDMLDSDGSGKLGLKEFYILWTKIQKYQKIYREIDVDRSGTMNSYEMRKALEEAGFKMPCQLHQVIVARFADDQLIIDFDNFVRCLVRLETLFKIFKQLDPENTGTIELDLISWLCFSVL

T2: BTN1A1 285-479 SPRY (domain begin residue: 285, domain end residue: 479), Q13410
T2 chain: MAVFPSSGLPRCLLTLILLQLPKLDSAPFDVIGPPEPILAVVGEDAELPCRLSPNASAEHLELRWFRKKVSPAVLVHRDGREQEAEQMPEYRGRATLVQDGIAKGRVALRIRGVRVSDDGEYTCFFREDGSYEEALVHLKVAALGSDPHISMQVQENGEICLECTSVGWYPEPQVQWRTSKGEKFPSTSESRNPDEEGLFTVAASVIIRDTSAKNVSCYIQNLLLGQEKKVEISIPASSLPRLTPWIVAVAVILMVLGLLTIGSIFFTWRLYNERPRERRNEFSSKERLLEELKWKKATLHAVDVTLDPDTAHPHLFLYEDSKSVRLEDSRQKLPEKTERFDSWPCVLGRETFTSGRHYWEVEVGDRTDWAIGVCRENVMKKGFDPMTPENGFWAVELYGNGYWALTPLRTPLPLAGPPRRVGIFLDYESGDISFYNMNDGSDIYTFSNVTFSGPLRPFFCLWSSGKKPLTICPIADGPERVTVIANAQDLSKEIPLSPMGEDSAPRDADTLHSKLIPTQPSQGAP

T3: ARID4A 568-634 Tudor-knot (domain begin residue: 568, domain end residue: 634), P29374
T3 chain: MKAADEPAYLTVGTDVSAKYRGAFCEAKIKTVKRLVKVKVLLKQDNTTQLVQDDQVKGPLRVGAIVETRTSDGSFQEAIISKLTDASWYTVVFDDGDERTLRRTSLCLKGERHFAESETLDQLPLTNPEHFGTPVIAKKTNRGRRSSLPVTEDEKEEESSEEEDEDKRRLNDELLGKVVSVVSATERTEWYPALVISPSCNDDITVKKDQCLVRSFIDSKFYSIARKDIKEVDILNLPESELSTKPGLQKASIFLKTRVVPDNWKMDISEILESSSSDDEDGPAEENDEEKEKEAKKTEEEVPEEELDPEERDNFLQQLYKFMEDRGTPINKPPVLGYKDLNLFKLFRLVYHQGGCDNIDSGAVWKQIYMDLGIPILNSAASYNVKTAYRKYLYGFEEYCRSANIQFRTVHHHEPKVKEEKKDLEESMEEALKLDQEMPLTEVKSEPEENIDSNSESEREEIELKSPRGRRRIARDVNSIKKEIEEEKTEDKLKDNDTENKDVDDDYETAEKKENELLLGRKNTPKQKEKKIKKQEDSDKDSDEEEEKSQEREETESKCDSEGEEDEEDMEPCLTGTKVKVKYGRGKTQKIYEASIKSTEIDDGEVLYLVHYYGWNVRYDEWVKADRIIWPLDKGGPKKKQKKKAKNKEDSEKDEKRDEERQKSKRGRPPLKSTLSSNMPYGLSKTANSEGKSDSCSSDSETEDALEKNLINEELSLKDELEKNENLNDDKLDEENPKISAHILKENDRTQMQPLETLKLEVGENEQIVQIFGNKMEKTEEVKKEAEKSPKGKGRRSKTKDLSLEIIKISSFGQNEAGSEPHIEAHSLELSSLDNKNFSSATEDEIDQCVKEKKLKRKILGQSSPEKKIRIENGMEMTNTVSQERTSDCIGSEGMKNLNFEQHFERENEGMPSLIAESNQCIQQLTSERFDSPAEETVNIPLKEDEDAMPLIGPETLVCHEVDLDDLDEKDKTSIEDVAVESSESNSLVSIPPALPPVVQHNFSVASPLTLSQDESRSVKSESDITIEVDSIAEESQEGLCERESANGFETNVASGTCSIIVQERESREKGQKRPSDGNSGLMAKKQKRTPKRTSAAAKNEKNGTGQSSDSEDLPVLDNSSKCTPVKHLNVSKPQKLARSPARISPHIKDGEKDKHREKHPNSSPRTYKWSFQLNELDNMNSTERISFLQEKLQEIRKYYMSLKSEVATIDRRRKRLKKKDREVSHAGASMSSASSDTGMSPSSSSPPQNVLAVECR

T4: ALDOA 1-364 Glycolytic (domain begin residue: 1, domain end residue: 364), P04075
T4 chain: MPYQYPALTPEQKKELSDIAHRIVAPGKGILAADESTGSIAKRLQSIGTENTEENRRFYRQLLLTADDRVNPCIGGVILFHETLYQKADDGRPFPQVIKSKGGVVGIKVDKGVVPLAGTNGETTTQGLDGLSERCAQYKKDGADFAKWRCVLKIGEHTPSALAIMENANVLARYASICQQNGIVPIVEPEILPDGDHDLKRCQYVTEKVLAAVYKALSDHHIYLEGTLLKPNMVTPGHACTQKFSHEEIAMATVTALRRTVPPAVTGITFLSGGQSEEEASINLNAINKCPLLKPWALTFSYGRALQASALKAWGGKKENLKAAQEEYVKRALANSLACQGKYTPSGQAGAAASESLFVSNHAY

B1: unnamed (peptide)
chain: WDAFVNDFMHEWSTFK
B2: unnamed (peptide)
chain: WIENWSVSPWDLTNPF
B3: unnamed (peptide)
chain: GWWQSREYYMQDLMAS
B4: unnamed (peptide)
chain: QQVVDMQQMWQQWIEI
B5: unnamed (peptide)
chain: MYDEWHMPDSYEVVVQ
B6: unnamed (peptide)
chain: VDGWWIARSEHLMQMA
B7: unnamed (peptide)
chain: GLDLDYWTMPGLETLL
B8: unnamed (peptide)
chain: WVYENGEWEWTFPPSA

Biological target: T1, CAPN2 513-700 EF-hand_8 (domain begin …
Experiment: phage ELISA signal ratio (GST-PRM binding over GST background); higher = stronger binding of peptide-phage to the PRM
Description: (§1)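 Phage-displayed random hexadecapeptides (Cys-free, flanked by invariant Gly linkers, fused to the M13 P8 major coat protein) were selected over 5 rounds against GST-fused human PRM domains. Individual clones from rounds 4-5 were tested by phage ELISA, and positive clones binding the target but not GST were sequenced. Values are the ELISA signal ratio of target over background (GST); the background signal is given separately.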

| Binder | phage ELISA signal ratio |
| --- | --- |
| B1 | 26.5 |

biological target: CBX3 109-173 Chromo_shadow (domain begin residue: 109, domain end residue: 173), Q13185; experiment: as above
Sequence (Q13185 whole entry): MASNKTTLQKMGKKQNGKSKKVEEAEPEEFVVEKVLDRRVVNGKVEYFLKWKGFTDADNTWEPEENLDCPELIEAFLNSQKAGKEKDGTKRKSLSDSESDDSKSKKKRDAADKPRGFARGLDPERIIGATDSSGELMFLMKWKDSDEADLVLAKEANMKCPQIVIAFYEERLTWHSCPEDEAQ
Description: as §1

| Binder | phage ELISA signal ratio |
| --- | --- |
| B2 | 4.99 |

Biological target: T2, BTN1A1 285-479 SPRY (domain begin …
Experiment: as above
Description: as §1

| Binder | phage ELISA signal ratio |
| --- | --- |
| B3 | 5.49 |
| B6 | 11.9 |

Biological target: T3, ARID4A 568-634 Tudor-knot (domain begin …
Experiment: as above
Description: as §1

| Binder | phage ELISA signal ratio |
| --- | --- |
| B4 | 4.93 |
| B7 | 8.9 |

Biological target: T4, ALDOA 1-364 Glycolytic (domain begin …
Experiment: as above
Description: as §1

| Binder | phage ELISA signal ratio |
| --- | --- |
| B5 | 19.3 |
| B8 | 17.8 |
